The campaign covered roughly 5,500 compounds. About 2,000 (36%) were called active. Roughly 18% stayed inconclusive and do not appear here. Rule as the data show it: active = normalized growth mostly below about 0.91 (no sharp cut-off); inconclusive = no clear call, values can overlap the other calls; inactive = mostly above about 0.92. This is one part of the list.
Assay: chemical genetic growth profiling, strain panel (AID 1159580);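 also: tested at 20 µM; growth read once vehicle control cultures reached saturation at 30 °C; 1 = growth at the plate median or of vehicle wells; lower values mean less growth of the strain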
Conditions: growth OD

Measured: normalized growth

COc1cc2cc[n+]3cc4c(OC)c(OC)ccc4cc3c2cc1OC
inactive: S. cerevisiae deletion strains, locus YJR075W, strain HOC1, stronger effect = lower value 0.979 | S. cerevisiae deletion strains, locus YKL009W, strain mrt4, stronger effect = lower value 0.965 | S. cerevisiae deletion strains, locus YKL068W, stronger effect = lower value 0.963 | S. cerevisiae deletion strains, locus YKL085W, strain MDH1 (second series), stronger effect = lower value 0.992 | S. cerevisiae deletion strains, locus YKL085W, strain MDH1, stronger effect = lower value 0.992 | S. cerevisiae deletion strains, locus YKL160W, strain elf1, stronger effect = lower value 0.976 | S. cerevisiae deletion strains, locus YKL190W, strain CNB1, stronger effect = lower value 0.982 | S. cerevisiae deletion strains, locus YKR001C, strain vps1, stronger effect = lower value 0.99 | S. cerevisiae deletion strains, locus YKR026C, strain gcn3, stronger effect = lower value 0.985 | S. cerevisiae deletion strains, locus YKR091W, strain srl3, stronger effect = lower value 0.976 | S. cerevisiae deletion strains, locus YLL001W, strain dnm1, stronger effect = lower value 0.965 | S. cerevisiae deletion strains, locus YLL026W, stronger effect = lower value 0.97 | S. cerevisiae deletion strains, locus YLL041C, strain sdh2, stronger effect = lower value 0.99 | S. cerevisiae deletion strains, locus YLR027C, strain aat2, stronger effect = lower value 0.962 | S. cerevisiae deletion strains, locus YLR039C, strain RIC1, stronger effect = lower value 0.938 | S. cerevisiae deletion strains, locus YLR058C, strain SHM2, stronger effect = lower value 0.985 | S. cerevisiae deletion strains, locus YLR102C, strain apc9, stronger effect = lower value 0.959 | S. cerevisiae deletion strains, locus YLR113W, strain HOG1, stronger effect = lower value 1.02 | S. cerevisiae deletion strains, locus YLR221C, strain rsa3, stronger effect = lower value 0.968 | S. cerevisiae deletion strains, locus YLR258W, strain gsy2, stronger effect = lower value 0.993 | S. cerevisiae deletion strains, locus YLR262C, strain YPT6 (second series), stronger effect = lower value 1.01 | S. cerevisiae deletion strains, locus YLR262C, strain YPT6, stronger effect = lower value 0.926 | S. cerevisiae deletion strains, locus YLR268W, strain sec22, stronger effect = lower value 1 | S. cerevisiae deletion strains, locus YLR320W, strain mms22, stronger effect = lower value 0.979 | S. cerevisiae deletion strains, locus YLR330W, strain CHS5, stronger effect = lower value 0.977 | S. cerevisiae deletion strains, locus YLR342W, strain FKS1 (second series), stronger effect = lower value 0.96 | S. cerevisiae deletion strains, locus YLR342W, strain FKS1, stronger effect = lower value 0.981 | S. cerevisiae deletion strains, locus YLR357W, strain rsc2, stronger effect = lower value 0.95 | S. cerevisiae deletion strains, locus YLR370C, strain arc18, stronger effect = lower value 0.981 | S. cerevisiae deletion strains, locus YLR371W, strain rom2, stronger effect = lower value 0.952 | S. cerevisiae deletion strains, locus YLR384C, strain iki3, stronger effect = lower value 0.977 | S. cerevisiae deletion strains, locus YLR418C, strain cdc73, stronger effect = lower value 1 | S. cerevisiae deletion strains, locus YML016C, strain PPZ1, stronger effect = lower value 0.985 | S. cerevisiae deletion strains, locus YML032C, strain rad52, stronger effect = lower value 0.955 | S. cerevisiae deletion strains, locus YML120C, strain ndi1, stronger effect = lower value 0.978 | S. cerevisiae deletion strains, locus YML124C, strain tub3, stronger effect = lower value 0.985 | S. cerevisiae deletion strains, locus YMR058W, strain fet3, stronger effect = lower value 0.973 | S. cerevisiae deletion strains, locus YMR078C, strain ctf18, stronger effect = lower value 0.986 | S. cerevisiae deletion strains, locus YMR125W, strain sto1, stronger effect = lower value 0.938 | S. cerevisiae deletion strains, locus YMR129W, stronger effect = lower value 0.987 | S. cerevisiae deletion strains, locus YMR205C, strain PFK2, stronger effect = lower value 0.961 | S. cerevisiae deletion strains, locus YMR223W, strain ubp8, stronger effect = lower value 0.97 | S. cerevisiae deletion strains, locus YMR231W, strain pep5, stronger effect = lower value 0.988 | S. cerevisiae deletion strains, locus YMR263W, strain SAP30, stronger effect = lower value 0.988 | S. cerevisiae deletion strains, locus YMR307W, strain GAS1, stronger effect = lower value 1.1 | S. cerevisiae deletion strains, locus YNL067W, strain RPL9B, stronger effect = lower value 0.982 | S. cerevisiae deletion strains, locus YNL071W, strain lat1, stronger effect = lower value 0.988 | S. cerevisiae deletion strains, locus YNL128W, strain TEP1, stronger effect = lower value 0.995 | S. cerevisiae deletion strains, locus YNL153C, strain GIM3, stronger effect = lower value 0.999 | S. cerevisiae deletion strains, locus YNL183C, strain NPR1, stronger effect = lower value 0.95 | S. cerevisiae deletion strains, locus YNL209W, strain ssb2, stronger effect = lower value 0.982 | S. cerevisiae deletion strains, locus YNL233W, strain BNI4, stronger effect = lower value 1 | S. cerevisiae deletion strains, locus YNL248C, strain rpa49, stronger effect = lower value 0.968 | S. cerevisiae deletion strains, locus YNL250W, strain rad50, stronger effect = lower value 0.968 | S. cerevisiae deletion strains, locus YNL271C, strain bni1, stronger effect = lower value 0.975 | S. cerevisiae deletion strains, locus YNL298W, strain CLA4, stronger effect = lower value 0.984 | S. cerevisiae deletion strains, locus YNL307C, strain MCK1, stronger effect = lower value 0.985 | S. cerevisiae deletion strains, locus YNL322C, strain KRE1 (second series), stronger effect = lower value 0.959 | S. cerevisiae deletion strains, locus YNL322C, strain KRE1, stronger effect = lower value 0.98 | S. cerevisiae deletion strains, locus YNR049C, strain mso1, stronger effect = lower value 0.972 | S. cerevisiae deletion strains, locus YNR052C, strain pop2, stronger effect = lower value 0.98 | S. cerevisiae deletion strains, locus YOL006C, strain TOP1, stronger effect = lower value 1.02 | S. cerevisiae deletion strains, locus YOL012C, strain htz1 0.901 | S. cerevisiae deletion strains, locus YOL147C, strain pex11, stronger effect = lower value 0.988 | S. cerevisiae deletion strains, locus YOR001W, strain rrp6, stronger effect = lower value 0.987 | S. cerevisiae deletion strains, locus YOR061W, strain CKA2, stronger effect = lower value 0.98 | S. cerevisiae deletion strains, locus YOR069W, strain VPS5, stronger effect = lower value 0.993 | S. cerevisiae deletion strains, locus YOR070C, strain gyp1, stronger effect = lower value 0.984 | S. cerevisiae deletion strains, locus YOR080W, strain dia2, stronger effect = lower value 0.965 | S. cerevisiae deletion strains, locus YOR083W, strain WHI5, stronger effect = lower value 0.964 | S. cerevisiae deletion strains, locus YOR106W, strain vam3, stronger effect = lower value 0.998 | S. cerevisiae deletion strains, locus YOR136W, strain idh2, stronger effect = lower value 0.986 | S. cerevisiae deletion strains, locus YOR144C, strain elg1, stronger effect = lower value 0.983 | S. cerevisiae deletion strains, locus YOR184W, strain ser1, stronger effect = lower value 0.933 | S. cerevisiae deletion strains, locus YOR231W, strain MKK1, stronger effect = lower value 1.03 | S. cerevisiae deletion strains, locus YOR265W, strain rbl2, stronger effect = lower value 0.989 | S. cerevisiae deletion strains, locus YOR270C, strain vph1, stronger effect = lower value 0.937 | S. cerevisiae deletion strains, locus YOR290C, strain snf2, stronger effect = lower value 0.946 | S. cerevisiae deletion strains, locus YOR316C, strain cot1, stronger effect = lower value 0.988 | S. cerevisiae deletion strains, locus YPL051W, strain arl3, stronger effect = lower value 0.997 | S. cerevisiae deletion strains, locus YPL055C, strain LGE1, stronger effect = lower value 0.984 | S. cerevisiae deletion strains, locus YPL078C, strain atp4, stronger effect = lower value 0.986 | S. cerevisiae deletion strains, locus YPL106C, strain sse1, stronger effect = lower value 0.953 | S. cerevisiae deletion strains, locus YPL240C, strain hsp82, stronger effect = lower value 0.982 | S. cerevisiae deletion strains, locus YPL256C, strain CLN2, stronger effect = lower value 1.03 | S. cerevisiae deletion strains, locus YPR119W, strain clb2, stronger effect = lower value 0.979 | S. cerevisiae deletion strains, locus YPR141C, strain kar3, stronger effect = lower value 0.988 | S. cerevisiae deletion strains, locus YPR163C, strain tif3, stronger effect = lower value 0.988 | S. cerevisiae deletion strains, locus YPR167C, strain met16, stronger effect = lower value 0.984 | S. cerevisiae deletion strains, strain wtn01, stronger effect = lower value 0.971 | S. cerevisiae strains, strain wild type, stronger effect = lower value 0.985

From PubChem BioAssay AID1159580 (chemical genetic matrix, 2015)
